Bioassay records (PubChem)
ATXN viability: reduces viability in counter-screen for ATXN expression inhibitors; S2 cells (HEK-293 line with an ATXN2-luciferase reporter) viability, CellTiter-Fluor protease fluorescence, 24 h; Potency, µM (series often up to 56.7 µM), hits mostly cytotoxic; 0.49% of 400,000 active; AID 651635; further: nearly all actives have a fitted effect of over 40% in size
HT1080NT lethal: kills 2HG-producing HT-1080-NT fibrosarcoma cells; Potency, µM (doses to about 46.1 µM), usual class: cytotoxic; HT-1080-NT fibrosarcoma viability, CellTiter-Glo ATP luminescence, 48 h; 1.6% of 360,000 active; AID 686970;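 further: NT is the 2HG producing partner of a matched IDH1 knockdown line; nearly all actives have a fitted effect of over 55% in size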
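HT-1080-NT; 750 cells/well; 5% FBS RPMI; 48 h compound, 37 degrees C; CellTiter-Glo luminescence; curve fitting and curve-class assignment.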
HT1080 IDH1KD tx: toxicity to HT-1080 IDH1 knockdown cells (counter line); HT-1080 IDH1 knockdown viability, ATP luminescence, 48 h; Potency, µM (doses to about 46.1 µM), usual class: cytotoxic; 2% of 360,000 active; AID 686971
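After a 2 h attachment period, IDH1KD HT-1080 cells took pin-transferred compound for 48 h at 37 °C; ATP-based luminescence after 10 min room-temperature reagent incubation reported viability.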
TGFb SMAD3 inh: inhibitors of TGF-b signaling | HepG2 CAGA-GFP TGF-b/SMAD3 reporter, GFP fluorescence, 18 h; TGF-beta stimulated, 500 pg/mL final | Potency, µM (top dose mostly 46.1 µM), most hits filed as inhibitors | 1.2% of 410,000 active; further: nearly all actives have a fitted effect of over 65% in size
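First, reporter cells (HEPG2 CAGA-GFP) rested 2 h at 37 degrees C. Next, compounds were pinned in and TGF-beta added to 500 pg/mL final. After 18 h, GFP was imaged per cell and summed per well.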
ATXN2 expr inh: ATXN2 expression inhibition | HEK-293 ATXN2-luciferase reporter, luminescence, 24 h | AID 1745845 | Potency, µM (top dose mostly 57 µM), usual class: inhibitors | 0.72% of 360,000 active; further: nearly all actives have a fitted effect of over 55% in size
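qHTS (up to 57 uM final) was run with 24 h compound exposure of reporter cells at 37 °C. Each well was multiplexed: SteadyGlo luminescence measured ATXN2-luciferase expression after a fluorogenic Gly-Phe-AFC viability readout (25 uM final).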
HepG2 tox-1: kills HepG2 cells in TGF-b inhibitor counter-screen. HepG2 CAGA-GFP viability, ATP luminescence, 18 h. Potency, µM (titrated, usually from 46.1 µM), usual class: cytotoxic. 0.76% of 410,000 active
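CellTiter-Glo luminescence gave cytotoxicity after 18 hours at 37 degrees C. The cells were HepG2 CAGA-GFP in 1% FBS DMEM, stimulated with 500 pg/mL TGF-beta after compound addition. %Activity was normalised to no-cell wells (complete cell-killing) and DMSO (no toxicity), and curves were fitted and classified.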
TGFb confirm: TGF-b pathway inhibition, cherry-pick retest; 63% of 1,600 active; Potency, µM (titrated, usually from 46.1 µM), actives largely listed as inhibitors; HepG2 CAGA-GFP TGF-b reporter, GFP fluorescence, 18 h; cells stimulated with TGF-beta, 500 pg/mL; shares compounds with TGFb SMAD3 inh; further: nearly all actives have a fitted effect of over 65% in size
HepG2 tox-2: counter-screen for TGF-b inhibitors: cytotoxicity in HepG2 cells; shares compounds with TGFb SMAD3 inh; HepG2 CAGA-GFP viability, ATP luminescence, 18 h; cells stimulated with TGF-beta, 500 pg/mL; Potency, µM (doses to about 46.1 µM), usual class: inhibitors; 27% of 1,600 active; AID 720535; further: nearly all actives have a fitted effect of over 70% in size
TGFb CCL64 inh: orthogonal confirmation of TGF-b inhibitors in CCL64 cells; 41% of 1,600 active; CCL64 CAGA-GFP reporter, TGF-b stimulated, GFP fluorescence, 18 h; shares compounds with TGFb SMAD3 inh; Potency, µM (titrated, usually from 46.1 µM), most hits filed as inhibitors; further: nearly all actives have a fitted effect of over 65% in size
TGFb COP inh: TGF-b inhibition validated with COP promoter. HepG2 COP-GFP TGF-b reporter, GFP fluorescence, 18 h; cells stimulated by added recombinant TGF-beta. 3% of 1,600 active. shares compounds with TGFb SMAD3 inh. AID 720537. Potency, µM (top dose mostly 46.1 µM), most hits filed as inhibitors; further: nearly all actives have a fitted effect of over 70% in size
Numbers stand for hits; 0 = inactive; ? = inconclusive; - = not tested or not shown; [ ] = remark or other dose. A selection: hits, their analogues and other compounds. The true share with any hit is near 3.8%. The call rests on the fitted dose curve; in most records, active means well fitted curve in the direction sought with a large enough effect; inconclusive means small, poorly fitted or top-dose-only effect, or another doubt; inactive means no such curve, though single readings can be large; an effect the other way counts as inactive or inconclusive.

SMILES	ATXN viability	HT1080NT lethal	HT1080 IDH1KD tx	TGFb SMAD3 inh	ATXN2 expr inh	HepG2 tox-1	TGFb confirm	HepG2 tox-2	TGFb CCL64 inh	TGFb COP inh
OC1(c2ccc(Cl)cc2)CCN(Cc2cn[nH]c2-c2ccc(F)cc2)CC1	0	21µM	?	4µM	0	0	?	?	26µM	0
O=C(NCc1cccc(Br)c1)c1cnn(-c2ccc(F)cc2)c1-n1cccc1	?	-	-	?	0	0	-	-	-	-
CCCCN(C(=O)c1cccc2c(=O)c(C)c(-c3ccccc3)oc12)c1ccccc1	0	0	?	14.1µM	?	0	10.3µM	?	?	0
O=C(NCC1CCC2(CCN(Cc3cc4ccccc4o3)CC2)O1)c1ccccc1 (stereo not given)	0	-	-	-	-	-	-	-	-	-
COc1cc(OC)cc(C(=O)N[C@H](C(=O)Nc2nc(-c3ccc(OC)c(OC)c3)cs2)C(C)C)c1	0	?	0	13µM	-	0	15µM	0	0	0
O=C1NC[C@H](Cc2ccccc2)N(CCc2cc(C(F)(F)F)cc(C(F)(F)F)c2)C1=O	-	0	0	-	-	-	-	-	-	-
CC(=O)Nc1ccccc1NC(=O)c1cc(C)ccc1C	0	0	0	0	0	0	-	-	-	-
O=C1CC(c2ccc(Cl)cc2)CC(=O)N1	0	-	-	-	0	-	-	-	-	-
Nc1ncnc2c1ncn2[C@@H]1O[C@H](C(=O)NCc2ccc(OC(F)(F)F)cc2)[C@@H](O)[C@H]1O	0	0	0	?	0	0	?	0	0	0
COc1ccc(C(CNC(=O)c2oc3ccc(OC)cc3c2C)N2CCCC2)cc1 (stereo not given)	0	?	0	?	0	0	?	?	0	0
COc1ccc(OC)c(NC(=O)C2Cc3ccccc3CN2S(=O)(=O)c2ccc(F)cc2)c1 (stereo not given)	-	-	-	-	-	0	-	-	-	-
CCOC(=O)N1CCN(/[N+]([O-])=N/Oc2ccc([N+](=O)[O-])cc2[N+](=O)[O-])CC1	-	-	-	?	-	0	-	-	-	-
COc1ccc(-c2csc(NC(C)c3nc4cc(C(F)(F)F)ccc4n3CCOCCO)n2)cc1 (stereo not given)	?	0	?	13µM	?	0	23µM	?	?	0
COc1cc(C(=O)Nc2ccc(-c3nc4ccccc4o3)c(O)c2)cc(OC)c1OC	0	-	-	0	0	0	-	-	-	-
C[C@H](CN1CCCC1)C(=O)c1ccc(C(F)(F)F)cc1	0	-	-	-	0	-	-	-	-	-
Cc1cccc(C)c1NS(=O)(=O)c1ccc(-c2cnc(C3CC3)o2)cc1	?	0.082µM	0.16µM	4µM	-	0	2.6µM	?	0.82µM	0
Cc1ccc(N(C)C(=O)Cn2cc(S(=O)(=O)N3CCCC3)c(S(=O)(=O)N3CCCC3)c2)cc1	0	-	-	0	0	0	-	-	-	-
CC(C)CC(NC(=O)c1cccs1)c1nnc(SCc2ccc(Cl)c(Cl)c2)n1C (stereo not given)	?	0	0	5.6µM	0	0	18µM	18µM	?	0
C/C(CC(=O)Nc1ccccn1)=N\NC(=O)Cc1cccc2ccccc12	0	0	0	0	0	0	-	-	-	-
O=C(c1ccc(CSc2nc3ccncc3n2Cc2ccccc2F)cc1)N1CCCCCC1	0	-	-	?	0	0	-	-	-	-
Cc1c(C(=O)N2CCN(Cc3ccc4c(c3)OCO4)CC2)sc2ncnc(N3CCN(c4ccccc4F)CC3)c12	?	?	18µM	5µM	-	0	?	0	0	0
CC1=NOC(=O)/C1=C\c1ccc(-c2ccc(Cl)c(C(=O)O)c2)o1	0	0	0	0	0	0	-	-	-	-
COC(=O)c1[nH]c2c(c1C)C(=O)CC(c1ccccc1)C2 (stereo not given)	?	0.45µM	?	?	0	0	?	0	?	0
O=C(N/N=C/c1ccc2c(c1)OCO2)c1cc(-c2ccccc2Cl)nc2ccccc12	0	0	0	?	0	0	0	0	0	0
Cc1ccc(NCCCn2cnc3c(OCc4ccccc4)ncnc32)cc1C	?	0	0	18µM	?	0	6.5µM	?	?	0
SMILES	ATXN viability	HT1080NT lethal	HT1080 IDH1KD tx	TGFb SMAD3 inh	ATXN2 expr inh	HepG2 tox-1	TGFb confirm	HepG2 tox-2	TGFb CCL64 inh	TGFb COP inh
CC(C)CN(C[C@H](O)[C@H](Cc1ccccc1)NC(=O)O[C@H]1CCOC1)S(=O)(=O)c1ccc(N)cc1	-	-	-	-	0	-	-	-	-	-
CSCCC(NS(=O)(=O)c1cccc(C(F)(F)F)c1)C(=O)Nc1ccccc1N1CCCC1 (stereo not given)	?	0	0	14µM	0	0	16µM	0	16µM	0
OCC1OC(n2ccc3c(NO)ncnc32)C(O)C1O (stereo not given)	?	1.6µM	0.41µM	0.28µM	?	0.5µM	1.2µM	0.58µM	1.3µM	0
CCOC(=O)/C(=C/C=C1\Sc2cc(C)c(C)cc2N1CC)C(C)=O	0	0	0	0	0[11.3 µM]	0	-	-	-	-
Cc1ccc(C)c(NC(=O)CN2CCSc3ccc(S(=O)(=O)N4CCCC4)cc32)c1	?	-	-	0	0	0	-	-	-	-
Cc1ccc(C(=O)Nc2cc3cc(Cl)ccc3oc2=O)cc1	-	-	-	0	-	0	-	-	-	-
COc1ccc(C(=O)c2[nH]c(N)c(C(=O)NCCc3c[nH]c4ccccc34)c2-c2ccc(Br)cc2)cc1	0	?	?	-	0	-	-	-	-	-
COc1ccc(NC(=O)/C=C/c2cc(Br)ccc2OC)cc1	0	0	0	0	0	0	-	-	-	-
COc1ccc(C(=O)/C=C/c2ccc(O)cc2)cc1	0	0	0	0	0	0	-	-	-	-
Cc1cc(C)c2nc(NC(=O)c3ccc(OCC4CCCO4)cc3)sc2c1 (stereo not given)	?	0	?	0	-	0	-	-	-	-
COc1ccc(S(=O)(=O)N2CCOCC2)cc1NC(=O)CSc1nnc(N)s1	0	0	0	?	0	0	0	0	0	0
CN(C)c1cccc(/C=C(\C#N)c2ccccc2)c1	0	?	3.26µM	12.6µM	-	0	?	0	?	0
C[C@]12CC[C@@H]3c4ccc(O)cc4CC[C@H]3[C@@H]1CC[C@@H]2O	0	?	?	0	0	0	-	-	-	-
CC(=NCCc1c(C)[nH]c2ccc(OCc3ccccc3)cc12)C1=C(O)CC(c2ccccc2)CC1=O (stereo not given)	0	0	0	0	0	0	-	-	-	-
